We go through nine compounds from PubChem BioAssay (NCI).

Test [1] can be described thus: NCI Yeast Anticancer Drug Screen. Data for the rad50 strain (AID 155).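 Note: 0% = growth of vehicle-only cultures of the same strain.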 As to conditions: S. cerevisiae rad50 strain growth inhibition, hits give high values. A digest of the protocol: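 A DNA repair-deficient yeast mutant serves as the test organism; compound-induced growth inhibition is calculated against vehicle-treated cells.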
Test [2] in a line: NCI Yeast Anticancer Drug Screen. Data for the mec2-1 strain (AID 157). As to conditions: S. cerevisiae mec2-1 strain, hits give high values. The method, boiled down: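 Growth inhibition is read against vehicle-treated controls after compound exposure of the mec2-1 yeast strain, which is defective in DNA damage repair or cell cycle control.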
Test [3] can be described thus: NCI Yeast Anticancer Drug Screen. Data for the sgs1 mgt1 strain (AID 161).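 Note: 0% = growth of cultures given vehicle only.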 As to conditions: S. cerevisiae sgs1 mgt1 strain, hits give high values. A digest of the protocol: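 This yeast growth screen uses a strain with defined DNA-repair lesions; compound-treated growth is compared with vehicle-treated growth.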
Test [4] is described as follows: NCI Yeast Anticancer Drug Screen. Data for the cln2 rad14 strain (AID 165).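 Note: 0% = growth equal to vehicle treated cultures.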 As to conditions: S. cerevisiae cln2 rad14 strain, hits give high values. A digest of the protocol: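 Growth inhibition, relative to vehicle-treated controls, is the read-out. The test organism is a yeast strain with defined genetic alterations, cln2 rad14.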
A short description of test [5]: NCI Yeast Anticancer Drug Screen. Data for the bub3 strain (AID 167). As to conditions: S. cerevisiae bub3 mutant strain, hits give high values. A digest of the protocol:
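Inhibition values come from growth of compound-treated mutant yeast normalised to vehicle-treated controls.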

Test [6] can be described thus: NCI Yeast Anticancer Drug Screen. Data for the mlh1 rad18 strain (AID 175). As to conditions: S. cerevisiae mlh1 rad18 strain growth inhibition, hits give high values. A digest of the protocol: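 Cells of a genetically altered yeast strain, deficient in DNA damage repair, were treated with compound. Their growth was then compared with that of vehicle-treated cultures to give inhibition.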

[7] abbreviates: at 5.0 µM (retest, dose inferred, filed as 0.5).
The mark [8] stands for this setting: at 50.0 µM (retest, dose inferred, filed as 5.0).

Each structure is given as a SMILES string. The panel holds about 79,000 compounds, 15% with a hit somewhere; the sample as a whole holds those more often. A number with no mark means an inactive call. Activity calls are given as the source filed them. Cut-off read from the data, not from the text of the source: active = growth inhibition above about 70%; inactive = the rest.

For the compound `Cc1cc(I)ccc1NC(=S)Nc1ccccc1F`, the growth inhibition is -3% in test [1] (setting [7]); 62% in test [1] (setting [8]); 90.7% (active) in test [1] (at 50.0 µM); -4% in test [2] (setting [7]); 79% (active) in test [2] (setting [8]); 90.5% (active) in test [2] (at 50.0 µM). Further, the growth inhibition in test [3] (setting [7]) is -3%; in test [3] (setting [8]) it was 41%; in test [3] (at 50.0 µM), 86.5% (active); in test [4] (setting [7]), -19%; in test [4] (setting [8]), 45%; in test [4] (at 50.0 µM), 70% (active). Further, the growth inhibition in test [5] (setting [7]) is 5%; in test [5] (setting [8]), 86% (active); in test [5] (at 50.0 µM), 95.1% (active); in test [6] (setting [7]), -4%; in test [6] (setting [8]), 68%; in test [6] (at 50.0 µM), 90.7% (active).
For `Cc1c(O)/c(=C\O)c2nc3c(=O)ccc(C(=O)NCCN(C)C)c3[nH]c2c1=O`, the growth inhibition in test [1] (setting [7]) is 29%; in test [1] (setting [8]) it was 97% (active); in test [1] (at 50.0 µM), 57.5%; in test [2] (setting [7]), 14%; in test [2] (setting [8]), 70% (active); in test [2] (at 50.0 µM) it was 98.2% (active). Besides, the growth inhibition in test [3] (setting [7]) was 33%; in test [3] (setting [8]), 97% (active); in test [3] (at 50.0 µM), 56%; in test [4] (setting [7]) it was -10%; in test [4] (setting [8]), 94% (active); in test [4] (at 50.0 µM), 98.2% (active). Besides, the growth inhibition is 19% in test [5] (setting [7]); 96% (active) in test [5] (setting [8]); 98.3% (active) in test [5] (at 50.0 µM); 34% in test [6] (setting [7]); 96% (active) in test [6] (setting [8]); 45.1% in test [6] (at 50.0 µM).
Take `CCc1ccccc1NC1=C(Cl)C(=O)c2ccccc2C1=O`: the growth inhibition was 99% (active) in test [1] (setting [7]); 98% (active) in test [1] (setting [8]); -1.85% in test [1] (at 50.0 µM); 100% (active) in test [2] (setting [7]); 99% (active) in test [2] (setting [8]); 10.8% in test [2] (at 50.0 µM). The growth inhibition in test [3] (setting [7]) was 100% (active); in test [3] (setting [8]) it was 99% (active); in test [3] (at 50.0 µM), 1.85%; in test [4] (setting [7]) it was 77% (active); in test [4] (setting [8]), 99% (active); in test [4] (at 50.0 µM) it was -20.3%. For the same compound, the growth inhibition in test [5] (setting [7]) is 99% (active); in test [5] (setting [8]) it was 99% (active); in test [5] (at 50.0 µM), -0.2%; in test [6] (setting [7]) it was 99% (active); in test [6] (setting [8]) it was 98% (active); in test [6] (at 50.0 µM) it was 10%.
Turning to `CCOC(=O)/C=C1/C(=O)OC2C1OC1OC(C)(C)OC12` (configuration not stated), the growth inhibition in test [1] (setting [7]) was 9%; in test [1] (setting [8]) it was 99% (active); in test [1] (at 50.0 µM), 6.3%; in test [2] (setting [7]), 16%; in test [2] (setting [8]) it was 100% (active); in test [2] (at 50.0 µM), 34.8%. The growth inhibition in test [3] (setting [7]) is -5%; in test [3] (setting [8]), 100% (active); in test [3] (at 50.0 µM) it was 57%; in test [4] (setting [7]), 37%; in test [4] (setting [8]) it was 100% (active); in test [4] (at 50.0 µM) it was -15.1%. Moreover, the growth inhibition in test [5] (setting [7]) was 33%; in test [5] (setting [8]), 100% (active); in test [5] (at 50.0 µM) it was 26.1%; in test [6] (setting [7]), 7%; in test [6] (setting [8]), 99% (active); in test [6] (at 50.0 µM), 54.8%.
As to `COc1ccc(Oc2cc3c[n+](C)ccc3cc2OC)cc1`, the growth inhibition in test [1] (setting [7]) is 4%; in test [1] (setting [8]) it was 90% (active); in test [1] (at 50.0 µM) it was 99% (active); in test [2] (setting [7]), -3%; in test [2] (setting [8]), 57%; in test [2] (at 50.0 µM), 99% (active). Besides, the growth inhibition is -3% in test [3] (setting [7]); 91% (active) in test [3] (setting [8]); 99.4% (active) in test [3] (at 50.0 µM); 2% in test [4] (setting [7]); 70% (active) in test [4] (setting [8]); 98% (active) in test [4] (at 50.0 µM). The growth inhibition in test [5] (setting [7]) was 0%; in test [5] (setting [8]) it was 90% (active); in test [5] (at 50.0 µM), 98% (active); in test [6] (setting [7]) it was 15%; in test [6] (setting [8]), 88% (active); in test [6] (at 50.0 µM) it was 98.8% (active).
Regarding `COC12C=CC(CC1)C1=C2C(=O)c2nc(C)c(C)nc2C1=O` (configuration not stated), the growth inhibition in test [1] (setting [7]) was -1%; in test [1] (setting [8]), 27%; in test [1] (at 50.0 µM), 30.8%; in test [2] (setting [7]), 9%; in test [2] (setting [8]), 20%; in test [2] (at 50.0 µM) it was 7.5%. Further, the growth inhibition is -1% in test [3] (setting [7]); 39% in test [3] (setting [8]); 33.6% in test [3] (at 50.0 µM); 21% in test [4] (setting [7]); 3% in test [4] (setting [8]); 20.8% in test [4] (at 50.0 µM). For the same compound, the growth inhibition in test [5] (setting [7]) was 5%; in test [5] (setting [8]), 8%; in test [5] (at 50.0 µM), 20.8%; in test [6] (setting [7]) it was 12%; in test [6] (setting [8]) it was 52%; in test [6] (at 50.0 µM) it was 34.2%.
Regarding `O=C(CCC(O)(c1ccccc1)c1ccccc1)c1ccccc1`, the growth inhibition in test [1] (setting [7]) is -4%; in test [1] (setting [8]) it was 97% (active); in test [1] (at 50.0 µM), 65.8%; in test [2] (setting [7]), -13%; in test [2] (setting [8]) it was 98% (active); in test [2] (at 50.0 µM), -11.9%. Besides, the growth inhibition is -11% in test [3] (setting [7]); 98% (active) in test [3] (setting [8]); 13.2% in test [3] (at 50.0 µM); -89% in test [4] (setting [7]); 99% (active) in test [4] (setting [8]); -27.2% in test [4] (at 50.0 µM). Besides, the growth inhibition is -9% in test [5] (setting [7]); 46% in test [5] (setting [8]); 4.9% in test [5] (at 50.0 µM); -3% in test [6] (setting [7]); 98% (active) in test [6] (setting [8]); 70.5% (active) in test [6] (at 50.0 µM).
For the compound `O=[N+]([O-])c1ccc2nc(-c3ccccn3)[nH]c2c1`, the growth inhibition in test [1] (setting [7]) is -2%; in test [1] (setting [8]), 27%; in test [1] (at 50.0 µM), 86.3% (active); in test [2] (setting [7]) it was 1%; in test [2] (setting [8]) it was 5%; in test [2] (at 50.0 µM) it was 87% (active). Further, the growth inhibition in test [3] (setting [7]) was -13%; in test [3] (setting [8]) it was 17%; in test [3] (at 50.0 µM), 73.6% (active); in test [4] (setting [7]), -12%; in test [4] (setting [8]), -3%; in test [4] (at 50.0 µM), 77.3% (active). The growth inhibition is -25% in test [5] (setting [7]); 16% in test [5] (setting [8]); 88.6% (active) in test [5] (at 50.0 µM); -38% in test [6] (setting [7]); 42% in test [6] (setting [8]); 88.5% (active) in test [6] (at 50.0 µM).
`CCCCCCCCCCCCO`: the growth inhibition in test [1] (setting [7]) was 10%; in test [1] (setting [8]), 23%; in test [1] (at 50.0 µM), 64.4%; in test [2] (setting [7]) it was 9%; in test [2] (setting [8]), 24%; in test [2] (at 50.0 µM), 42%. Moreover, the growth inhibition was -4% in test [3] (setting [7]); 28% in test [3] (setting [8]); 60.8% in test [3] (at 50.0 µM); 0% in test [4] (setting [7]); 12% in test [4] (setting [8]); -4.65% in test [4] (at 50.0 µM). For the same compound, the growth inhibition in test [5] (setting [7]) is -6%; in test [5] (setting [8]), 51%; in test [5] (at 50.0 µM) it was 2.85%; in test [6] (setting [7]) it was 12%; in test [6] (setting [8]), 55%; in test [6] (at 50.0 µM), 76.4% (active).
